Compound activity deposited in PubChem by National Center for Advancing Translational Sciences (NCATS).
Hits are enriched below; roughly 17% of the tested compounds scored in any of these assays.
ATXN2 expr inh – Primary qHTS for Inhibitors of ATXN expression | HEK-293 ATXN2-luciferase reporter, luminescence, 24 h | Potency, µM (doses to about 57 µM), usual class: inhibitors | 0.72% of 360,000 active | AID 1745845, 2022; note: nearly all actives have a fitted effect of over 55% in size
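qHTS (up to 57 uM final) was run with 24 h compound exposure of reporter cells at 37 °C. Each well was multiplexed: SteadyGlo luminescence measured ATXN2-luciferase expression after a fluorogenic Gly-Phe-AFC viability readout (25 uM final).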
DT40 TDP1 CPT – qHTS for Inhibitors of human tyrosyl-DNA phosphodiesterase 1 (TDP1): qHTS in cells in presence of CPT. 12% of 420,000 active. Potency, µM (titrated, usually from 46.2 µM), usual class: inhibitors. chicken DT40 Tdp1-/-;hTDP1 cells + 20 nM CPT, ATP luminescence, 48 h; note: nearly all actives have a fitted effect of over 55% in size
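Cell growth measured by CellTiter-Glo luminescence after a minimum 48 h, 37 C compound exposure with 20 nM CPT in Tdp1-knockout DT40 cells stably expressing hTDP1, seeded 400/well; qHTS titration format.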
S2 tox – Viability Counterscreen for Primary qHTS for Inhibitors of ATXN expression; 0.49% of 400,000 active; Potency, µM (top dose mostly 56.7 µM), most hits filed as cytotoxic; S2 cells (HEK-293 line with an ATXN2-luciferase reporter) viability, CellTiter-Fluor protease fluorescence, 24 h; AID 651635, 2014; note: nearly all actives have a fitted effect of over 40% in size
TGFb inhibitor – qHTS for Inhibitors of TGF-b | HepG2 CAGA-GFP TGF-b/SMAD3 reporter, GFP fluorescence, 18 h; TGF-beta stimulated, 500 pg/mL final | Potency, µM (titrated, usually from 46.1 µM), actives largely listed as inhibitors | 1.2% of 410,000 active | AID 588855, 2011; note: nearly all actives have a fitted effect of over 65% in size
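TGF-beta reporter screen: HEPG2 CAGA-GFP, 1% FBS, 500 pg/mL TGF-beta final, 18 h; per-cell GFP summed per well; curves fitted and categorized by class.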
TDP1 cell noCPT – qHTS for Inhibitors of human tyrosyl-DNA phosphodiesterase 1 (TDP1): qHTS in cells in absence of CPT; DT40 Tdp1-/- hTDP1 cells, no CPT, ATP luminescence, 48 h; Potency, µM (titrated, usually from 46.2 µM), most hits filed as inhibitors; 15% of 420,000 active; AID 686978, 2013; note: nearly all actives have a fitted effect of over 55% in size
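Seeded 400 DT40-hTDP1 cells/well (vehicle DMSO, no 20 nM CPT); pinned compounds; ≥48 hr at 37 °C; CellTiter-Glo luminescence as viability measure.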
HepG2 viability – qHTS for Inhibitors of TGF-b: Cytotox Counterscreen | HepG2 CAGA-GFP viability, ATP luminescence, 18 h | Potency, µM (titrated, usually from 46.1 µM), actives largely listed as cytotoxic | 0.76% of 410,000 active | AID 588856, 2011
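CellTiter-Glo luminescence gave cytotoxicity after 18 hours at 37 degrees C. The cells were HepG2 CAGA-GFP in 1% FBS DMEM, stimulated with 500 pg/mL TGF-beta after compound addition. %Activity was normalised to no-cell wells (complete cell-killing) and DMSO (no toxicity), and curves were fitted and classified.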
Of the large screens only hits and unclear results are named; the others gave an inactive call. Calls come from the whole dose curve; as a rule, active = well fitted curve in the direction sought with a large enough effect; inconclusive = small, poorly fitted or top-dose-only effect, or another doubt; inactive = no such curve, though single readings can be large; an effect the other way counts as inactive or inconclusive.

COC(=O)C1=C(C)N(Cc2ccccc2)C(=NCCCCO)N[C@H]1c1cccc(C(F)(F)F)c1	DT40 TDP1 CPT 23µM, S2 tox inconclusive, TGFb inhibitor inconclusive, TDP1 cell noCPT inconclusive
Cc1nc(NC(=O)C23CC4CC(CC(C4)C2)C3)sc1Cc1ccc2c(c1)OCO2	DT40 TDP1 CPT inconclusive, TGFb inhibitor inconclusive, TDP1 cell noCPT 21µM
O=S(=O)(NCc1ccccc1)c1ccc(NC(=S)NCc2ccco2)cc1	DT40 TDP1 CPT inconclusive, TGFb inhibitor inconclusive, TDP1 cell noCPT 12µM, HepG2 viability 11µM (no result: ATXN2 expr inh)
COC(=O)CN(c1ccccc1OC)S(=O)(=O)c1ccccc1	none
Cc1ccc(CN2C(=O)C(C)Nc3ncnc(N4CCOCC4)c32)cc1 (stereo not given)	TGFb inhibitor inconclusive, TDP1 cell noCPT inconclusive
Cc1nnc(NC(=O)CCSCCC(=O)Nc2nnc(C)s2)s1	none (no result: ATXN2 expr inh)
O=C(C[n+]1ccc2ccccc2c1)Nc1cc(C(F)(F)F)ccc1Cl	DT40 TDP1 CPT 21µM, TDP1 cell noCPT inconclusive
Cc1ccc(S(=O)(=O)c2ccc(NC(=O)c3c(F)cccc3F)cc2)cc1	TDP1 cell noCPT inconclusive (no result: ATXN2 expr inh)
CCOC(=O)C1CCCN(C(=O)c2ccc3c(c2)sc2nc(-c4ccc(C)cc4C)cn23)C1 (stereo not given)	DT40 TDP1 CPT 16µM, TDP1 cell noCPT 18µM
CNC(=O)OCc1nc(SC2CCCCO2)n(C)c1COC(=O)NC (stereo not given)	DT40 TDP1 CPT inconclusive
Cc1cccc(NC(=O)CN(C2=NC3CS(=O)(=O)CC3S2)c2ccccc2F)c1 (stereo not given)	none
NC(=O)c1c(/N=C/c2cccs2)sc2c1CCCC2	DT40 TDP1 CPT 3.7µM, TDP1 cell noCPT 3.7µM (no result: ATXN2 expr inh)
CCOC(=O)c1ccc(-c2ccc(/C=N/NC(=O)c3cncc(Br)c3)o2)cc1	DT40 TDP1 CPT inconclusive, TDP1 cell noCPT 23µM (no result: S2 tox)
Cc1ccc(-c2csc(NC(=O)c3cccc([N+](=O)[O-])c3)n2)cc1	none
Cc1c(C(=O)N(C)Cc2cccc3ncccc23)cnn1-c1nccc(-c2ccccc2F)n1	none (no result: ATXN2 expr inh, TGFb inhibitor, HepG2 viability)
CC(O)(COc1ccccc1)c1ccc2c(c1)CN(Cc1ccccn1)CCO2 (stereo not given)	none (no result: ATXN2 expr inh, TGFb inhibitor, HepG2 viability)
COc1ccccc1N1CCN(C(=O)c2ccc(Cl)c(S(=O)(=O)NCc3ccco3)c2)CC1	DT40 TDP1 CPT 5.6µM, TDP1 cell noCPT 5µM
Cc1ccccc1OCC(=O)Nc1ccccc1N1CCCCC1	DT40 TDP1 CPT inconclusive, TDP1 cell noCPT 21µM
Cc1nnc(NCc2n[nH]c(=O)c3ccccc23)c2ccccc12	ATXN2 expr inh inconclusive, DT40 TDP1 CPT 5.8µM, S2 tox inconclusive, TGFb inhibitor inconclusive, TDP1 cell noCPT 10µM
CCc1ccc(C(c2c(C)nn(-c3ccccc3)c2N)c2c(C)nn(-c3ccccc3)c2N)cc1	DT40 TDP1 CPT inconclusive, S2 tox inconclusive, TDP1 cell noCPT inconclusive
Cc1ccc(C(=O)NNC(=S)NC(=O)c2ccc(Cl)cc2)cc1	ATXN2 expr inh inconclusive, DT40 TDP1 CPT 16µM, TDP1 cell noCPT inconclusive
Cc1cc2cc(C)c3nnc(SCC(=O)Nc4ccc(S(=O)(=O)N5CCCCC5)cc4)n3c2cc1C	ATXN2 expr inh inconclusive, DT40 TDP1 CPT inconclusive, S2 tox inconclusive
O=C1CSC2(N1)C1CC3CC(C1)CC2C3 (stereo not given)	none
N=c1c2c(ncn1Cc1ccco1)Oc1c(ccc3ccccc13)C2c1ccccc1 (stereo not given)	ATXN2 expr inh inconclusive, DT40 TDP1 CPT inconclusive, S2 tox inconclusive, TDP1 cell noCPT inconclusive
CCN1C(=O)[C@H]2[C@@H](c3ccc(-c4ccc(Cl)c(Cl)c4)cc3)N[C@@](C)(C(=O)OC)[C@H]2C1=O	ATXN2 expr inh inconclusive, DT40 TDP1 CPT 8.2µM, TDP1 cell noCPT 8.2µM
Cc1noc(C)c1COc1ccc(C(=O)OC(C)C(=O)Nc2ccc(S(=O)(=O)N3CCOCC3)cc2)cc1 (stereo not given)	DT40 TDP1 CPT inconclusive, TDP1 cell noCPT inconclusive
CC1(C)Cc2ccccc2-c2nc(NCCCO)[nH]c(=O)c21	none
